Measured values reported in PubChem BioAssay (EPA / NIEHS).
Several values for one entry are separate records, joined by “and”; a condition that tells them apart may be missing. Identical values can stand only once. More than one record can exist for a structure, and the calls need not agree. Activity calls are given as the source filed them. How the source made its calls: active means hit-call score of the fitted dose curve at least 0.9, where 1 is the maximum; inactive means score below 0.9.

Read-out: KRT18 (gene 3875)
Assay: BSK_BF4T_Keratin818: BioMAP Diversity Plus: BF4T Assay for Keratin 818 Biomarker Activity (AID 2284266)
Conditions: primary human bronchial epithelial cells with fibroblasts
Description: BSK_BF4T is a cell-based, multiplexed-readout assay that uses bronchial epithelial cells and dermal fibroblasts, a human vascular primary cell, with measurements taken at 24 hours after chemical dosing in a microplate: 96-well plate.BSK_BF4T_Keratin818 is an assay component measured in the BSK_BF4T assay. It measures Keratin 8/18 antibody related to regulation of gene expression using ELISA technology.Data from the assay component BSK_BF4T_Keratin818 was analyzed at the endpoint, BSK_BF4T_Keratin818, in the positive analysis fitting direction relative to DMSO as the negative control and baseline of activity. Using a type of binding reporter, gain or loss-of-signal activity can be used to understand protein changes. To generalize the intended target to other relatable targets, this assay endpoint is annotated to the 'cell adhesion molecules' intended target family, where the subfamily is 'keratin'.
The levels of cell surface (or secreted, indicated by the prefix "s") biomarker endpoints were measured by ELISA. Overt cytotoxicity to cells in confluent adherent cultures (all systems other than the BT system) was assessed by measuring total protein levels using sulforhodamine B (SRB) staining in parallel cultures at the time of biomarker measurements, indicated as SRB endpoints. For proliferation assays for adherent cell types, individual cell types are cultured at sub-confluence and relative cell numbers quantified by SRB staining at time points optimized for each system (48 h: 3C and CASM3C systems; 72 h: BT and HDF3CGF systems; 96 h: SAg system). SRB was performed by staining cells with 0.1% SRB after fixation with 10% TCA and reading wells at 560 nm.Viability and proliferation of PBMC (T cells) was quantified by Alamar Blue reduction for the SAg and BT systems. For PBMC viability (referred to as PBMC Cytotoxicity within the assay endpoint names), cells were plated (75,000/well in a 96-well plate) and then chemical samples added for 1 h before addition of activators, SEB and TSST-1 (20 ng/mL final concentration each). Cells were incubated for 90 h. Then, Alamar Blue (20 uL/well) (Invitrogen, Cat DAL1100) was added for 6 h, and the plates were read with a fluorescence microplate reader at 546/580 nm (excitation/emission). For PBMC proliferation, cells were plated and activated as above but incubated for only 16 h prior to addition of Alamar Blue. Plates were read after 6 h.

Compound	outcome	AC50
NC(=O)C(F)(F)C(F)(F)C(F)(F)F	inactive	
O=C(Cl)C(F)(F)C(F)(F)C(F)(F)C(F)(F)C(F)(F)C(F)(F)F	inactive	
CN(C(=O)C(F)(F)C(F)(F)C(F)(F)F)[Si](C)(C)C	inactive	
NS(=O)(=O)C(F)(F)C(F)(F)C(F)(F)C(F)(F)C(F)(F)C(F)(F)F	inactive	30 µM (active)
O=C(Cl)C(F)(F)C(F)(F)C(F)(F)C(F)(F)C(F)(F)C(F)(F)C(F)(F)F	inactive	
NC(=O)C(F)(F)C(F)(F)C(F)(F)C(F)(F)C(F)(F)C(F)(F)C(F)(F)F	inactive	
NC(O)(C(F)(F)F)C(F)(F)F	inactive	
CCN(CCO)S(=O)(=O)C(F)(F)C(F)(F)C(F)(F)C(F)(F)C(F)(F)C(F)(F)C(F)(F)C(F)(F)F	inactive	
O=C(O)C(F)(F)C(F)(F)C(F)(F)OC(F)(C(F)(F)F)C(F)(F)F	inactive	
O=S(=O)(O)CCC(F)(F)C(F)(F)C(F)(F)C(F)(F)F	inactive	
C=CC(=O)OCC(F)(F)C(F)(F)C(F)(F)C(F)(F)C(F)(F)C(F)(F)C(F)(F)C(F)F	inactive	
CNS(=O)(=O)C(F)(F)C(F)(F)C(F)(F)C(F)(F)C(F)(F)C(F)(F)C(F)(F)C(F)(F)F	inactive	
O=S(=O)(OCC(F)(F)F)C(F)(F)C(F)(F)C(F)(F)C(F)(F)F	inactive	
O=C(F)C1(F)C(F)(F)C(F)(F)C(F)(F)C(F)(F)C1(F)F	inactive	
O=C(O)C(F)(F)C(F)(F)C(F)(F)OC(F)(F)F	inactive	
O=S(=O)(O)CCC(F)(F)C(F)(F)C(F)(F)C(F)(F)C(F)(F)C(F)(F)C(F)(F)C(F)(F)F	inactive	
O=C(O)C(F)(F)C(F)(F)C(F)(F)C(=O)O	inactive	
OCCCCC(F)(F)C(F)(F)C(F)(F)C(F)(F)F	inactive	
C=CC(=O)OCCC(F)(F)C(F)(F)C(F)(F)C(F)(F)F	inactive	

Compound	outcome	AC50
O=C(O)C(F)(F)C(F)(F)C(F)(F)C(F)(F)C(F)(F)C(F)(F)C(F)F	inactive	
NCC(F)(F)C(F)(F)C(F)(F)C(F)(F)C(F)(F)C(F)(F)C(F)(F)C(F)(F)F	inactive	
FC(F)(F)C(F)(F)C(F)(F)C(F)(F)C(F)(F)C(F)(F)CC[Si](Cl)(Cl)Cl	inactive	
NC(=O)C(F)(F)C(F)(F)C(F)(F)C(F)(F)C(N)=O	inactive	
OCC(O)CC(F)(F)C(F)(F)C(F)(F)C(F)(F)C(F)(F)C(F)(F)C(F)(F)C(F)(F)F (stereo not given)	inactive	
O=C(O)CCC(F)(F)C(F)(F)C(F)(F)C(F)(F)C(F)(F)C(F)(F)C(F)(F)F	inactive	
C=CC(=O)OCC(F)(F)C(F)(F)C(F)(F)COC(=O)C=C		45.3 µM (active) and 51.1 µM (active)
OCC(F)(F)C(F)(F)C(F)(F)C(F)(F)C(F)(F)C(F)(F)C(F)(F)C(F)(F)CO	inactive	
CO[Si](C)(CCC(F)(F)C(F)(F)C(F)(F)C(F)(F)C(F)(F)C(F)(F)F)OC	inactive	
OCC(O)CC(F)(F)C(F)(F)C(F)(F)C(F)(F)F (stereo not given)	inactive	
OCC(F)(F)C(F)(F)C(F)(F)C(F)(F)C(F)(F)C(F)(F)CO	inactive	
O=C(O)CCC(F)(F)C(F)(F)C(F)(F)F	inactive	
CCOC(=O)CC(=O)C(F)(F)C(F)(F)F	inactive	
NC(=O)C(F)(F)C(F)(F)C(F)(F)C(F)F	inactive	
O=S(=O)(Cl)C(F)(F)C(F)(F)C(F)(F)C(F)(F)C(F)(F)C(F)(F)C(F)(F)C(F)(F)F	inactive	48.5 µM (active)
C[Si](Cl)(Cl)CCC(F)(F)C(F)(F)C(F)(F)C(F)(F)C(F)(F)C(F)(F)F	inactive	
OCC(F)(F)C(F)(F)C(F)(F)CO	inactive	
FC(F)(F)C(F)(F)C(F)(F)C(F)(F)C(F)(F)C(F)(F)C(F)(F)CCI	inactive	
OCCCC(F)(F)C(F)(F)C(F)(F)C(F)(F)C(F)(F)C(F)(F)C(F)(F)C(F)(F)F		47.1 µM (active) and 33.9 µM (active)
